The values below come from PubChem BioAssay (NCI).

“And” between values parts separate entries of the source, which are not always exact repeats. Equal entries are not always repeated. The panel holds about 83,000 compounds, 20% with a hit somewhere; the sample as a whole holds those more often.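 For each line, cells grew in 96-well plates with the test compound present at a single concentration for 48 hours.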 Unmarked numbers belong to inactive results. The source made the active and inactive calls. The calls were made as follows: active = growth percent below 10; inactive = the rest.

What all share (assay): NCI-60 one-dose screen, 48 h (100 = growth as untreated, 0 = no growth, -100 = all killed)
One assay deals with HCT-15 colon. To be noted: 10 µM.
Another assay deals with HT29 colon. To be noted: 10 µM.
Another assay concerns SNB-75 CNS. To be noted: 10 µM.
The test system of a further assay is SNB-19 CNS. Particulars: 10 µM.
In another assay the test system is U251 CNS. To be noted: 10 µM unless noted.
In the next assay the test system is PC-3 prostate. Particulars: 10 µM.
The next assay has as its system UACC-62 melanoma.
A further assay relates to LOX IMVI melanoma. Particulars: 10 µM unless noted.
The test system of a further assay is SK-MEL-28 melanoma. To be noted: 10 µM.
Another assay has as its system SK-MEL-2 melanoma. To be noted: 10 µM.
In another assay the test system is EKVX NSCLC. To be noted: 10 µM.
The subject of the next assay is UO-31 renal. Particulars: 10 µM.
A further assay concerns TK-10 renal.
A further assay deals with ACHN renal. Particulars: 10 µM.
In another assay the test system is CAKI-1 renal. To be noted: 10 µM.
The next assay has as its system A498 renal. Particulars: 10 µM.
For a further assay, the system named is CCRF-CEM leukemia. To be noted: 10 µM.
Another assay relates to MOLT-4 leukemia. Particulars: 10 µM.
A further assay deals with SK-MEL-5 melanoma. To be noted: 10 µM unless noted.
The subject of a further assay is SN12C renal. To be noted: 10 µM.

Turning to `O=[N+]([O-])C1=C(c2ccccc2)SC=C(c2ccccc2)S1`, the growth in the assay with HCT-15 colon was 58.7%; with HT29 colon, 69.8%; in the assay on SNB-75 CNS, 92.7%; with SNB-19 CNS, 78.3%; with U251 CNS, 51.5%; in the assay on PC-3 prostate it was 62%. Also, the growth is 54.5% in the assay with UACC-62 melanoma (10 µM); 4.56% (active) in the assay on LOX IMVI melanoma; 88.2% in the assay with SK-MEL-28 melanoma; 88.3% with SK-MEL-2 melanoma; 92.3% in the assay with EKVX NSCLC; 71.6% in the assay with UO-31 renal. Besides, the growth in the assay on TK-10 renal (10 µM) was 104%; with ACHN renal, 83.5%; in the assay on CAKI-1 renal it was 85.5%; with A498 renal, 84%; in the assay with CCRF-CEM leukemia, 14.8%; in the assay with MOLT-4 leukemia, 26.4%.
As to `COC(=O)C1=COC(C)C2C[n+]3ccc4c([nH]c5ccccc54)c3CC12` (centres undefined), the growth in the assay with HCT-15 colon is 104% and 101%; in the assay on HT29 colon it was 99.4% and 81.3%; with SNB-75 CNS it was 83.3% and 92.8%; in the assay on SNB-19 CNS, 101% and 90.3%; in the assay with U251 CNS, 101% and 88.4%; with PC-3 prostate it was 92% and 75.7%. Further, the growth in the assay with UACC-62 melanoma (10 µM) is 91.1% and 83.1%; in the assay with UACC-62 melanoma (100 µM), 52.7% and 32.5%; in the assay with LOX IMVI melanoma it was 98.9% and 98%; in the assay on SK-MEL-28 melanoma, 106% and 103%; with SK-MEL-2 melanoma it was 103% and 85.1%; in the assay on EKVX NSCLC, 102% and 93%. For the same compound, the growth in the assay with UO-31 renal is 79.1% and 73.4%; in the assay with TK-10 renal (10 µM), 107% and 126%; in the assay with TK-10 renal (100 µM), 110% and 56.8%; in the assay on ACHN renal, 99.7% and 88.9%; with CAKI-1 renal it was 101% and 94.4%; with A498 renal, 72.8% and 94.7%. Further, the growth is 97.4% and 104% in the assay with CCRF-CEM leukemia; 98.8% and 94.3% with MOLT-4 leukemia.
As for `CCC(C)(C)c1cc(O)c(C(C)(C)CC)cc1O`, the growth in the assay with HCT-15 colon was 43.8%; with HT29 colon it was 28.5%; with SNB-75 CNS it was 52.1%; in the assay with SNB-19 CNS, 21.8%; with U251 CNS, 30.4%; with PC-3 prostate it was 32.3%. For the same compound, the growth in the assay on SK-MEL-5 melanoma is 22.8%; with UACC-62 melanoma (10 µM), 35.4%; in the assay on LOX IMVI melanoma, 13%; in the assay on SK-MEL-28 melanoma it was 43.5%; in the assay on SK-MEL-2 melanoma it was 24.4%; in the assay on EKVX NSCLC it was 43.4%. For the same compound, the growth in the assay on TK-10 renal (10 µM) is 63.2%; in the assay on ACHN renal, 43.4%; in the assay with CAKI-1 renal, 41.4%; in the assay on A498 renal, 50.1%; in the assay on MOLT-4 leukemia, 24.7%.
Consider `OCC1OC(n2cnc3c(=S)nc[nH]c32)C(O)C1O` (centres undefined), for which the growth in the assay with HCT-15 colon is 104% and 55.5%; in the assay with HT29 colon it was 98.4% and 45.9%; in the assay on SNB-75 CNS it was 110% and 60.5%; in the assay on SNB-19 CNS, 111% and 97.4%; in the assay on U251 CNS, 93.5% and 83.2%; with PC-3 prostate, 89.1% and 73.1%. The growth was 92.3% and 26.7% in the assay with UACC-62 melanoma (10 µM); 98.2% and 16.1% in the assay on LOX IMVI melanoma; 113% in the assay with SK-MEL-28 melanoma; 100% and 57.6% in the assay on SK-MEL-2 melanoma; 106% and 119% in the assay on EKVX NSCLC; 95.1% and 82.5% in the assay on SN12C renal. In addition, the growth is 93.9% and 50.5% in the assay on UO-31 renal; 97.9% and 40.7% with TK-10 renal (10 µM); 103% and 32.9% with ACHN renal; 104% and 18% with CAKI-1 renal; 105% and 119% with A498 renal; 107% and 32.7% in the assay on CCRF-CEM leukemia. Besides, in the assay with MOLT-4 leukemia, the growth was 120% and 35.7%.
